Reference: PubChem BioAssay (NCI)
Where “and” joins values, the source holds several entries; their conditions need not be identical. Identical values can stand only once. This is part of a sample that, as a whole, favours compounds with a hit. Of some 83,000 tested, about 20% had one in any assay.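 Growth was measured after 48 h exposure to one concentration of compound in 96-well plates. Values under 10 count as active.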 Unmarked numbers belong to inactive results. Calls of active or inactive are those of the source. Where a SMILES comes first, the peptide text is derived from it. [ ]: non-standard residue; d: D form. ξ: configuration not given here. ξD = NC(CC(=O)O)C(=O)O

What was measured:
Assay in all cases: NCI-60 one-dose screen, 48 h (100 = growth as untreated, 0 = no growth, -100 = all killed)
Conditions in all cases: 10 µM unless noted
T-47D breast = tested on: T-47D breast
MDA-MB-435 melanoma = tested on: MDA-MB-435 melanoma
SW-620 colon = tested on: SW-620 colon
MCF7 breast = tested on: MCF7 breast
HCC-2998 colon = tested on: HCC-2998 colon
KM12 colon = tested on: KM12 colon
HCT-116 colon = tested on: HCT-116 colon
BT-549 breast = tested on: BT-549 breast

Row | SMILES | growth (T-47D breast) | growth (MDA-MB-435 melanoma) | growth (SW-620 colon) | growth (MCF7 breast) | growth (HCC-2998 colon) | growth (KM12 colon) | growth (HCT-116 colon) | growth (BT-549 breast)
1 | O=C1C=C(Cl)C(=O)c2ccccc21 | 14.9% | 112% | 98% | 81.3% | 125% | 99.4% | – | –
2 | CN(C)c1ccc(/C=C/c2sc3ccc4ccccc4c3[n+]2C)cc1 | -10.9% (active) | -34.8% (active) | -63.9% (active) | -9.73% (active) | -91.5% (active) | -63% (active) | -71.8% (active) | –
3 | O=[N+]([O-])c1ccc([I+]c2ccccc2)cc1 | -20% (active) | 20.8% | – | -29% (active) | 46.1% | -75.7% (active) | -31.4% (active) | –
4 | CC1(C)CCCC2=C1C(=O)N(SC(Cl)(Cl)Cl)C2=O | 66.9% | 92.1% | 88% | 67.3% | 96.5% | 101% | – | –
5 | Nc1nc(N)c2cc(Sc3cccc(C(F)(F)F)c3)ccc2n1 | 45% | 28.8% | 22.5% | 23.9% | -57.2% (active) | 24.8% | 15% | –
6 | S=C(SSC(=S)N1CCOCC1)N1CCOCC1 | 79.8% | 53.6% | -57.5% (active) | 66.5% | 49.6% | 69.5% | – | –
7 | N#Cc1c2ccccc2nc2ccccc12 | 101% | 103% | 98.4% | 101% | – | 108% | – | –
8 | O=C(c1ccccc1)N(CCCl)C(=O)N(CCCl)C(=O)c1ccccc1 | 86% | 102% | 110% | 101% | 104% | 102% | 90% | –
9 | CCOc1cc(F)c([N+](=O)[O-])cc1[N+](=O)[O-] | 24.5% | 37.2% | 19.8% | 15.9% | 98.7% | -44.7% (active) | 9.26% (active) | –
10 | CCC[CH2][Sn]1([CH2]CCC)[O]C2C(CO)OC(n3ccc(N)nc3=O)C2[O]1 (stereo not given) | -68.8% (active) | -75.5% (active) | -77.1% (active) | -92.2% (active) | -19.2% (active) | 7.12% (active) | -73.6% (active) | –
11 | Nc1ccc(-c2ccc(N)c(S(=O)(=O)O)c2)cc1S(=O)(=O)O | 106% | 115% | 107% | 104% | 113% | 103% | 107% | –
12 | COC(=O)c1cc([N+](=O)[O-])cc([N+](=O)[O-])c1Cl | -28.3% (active) | 81.7% | 31.7% | 45.1% | 106% | 105% | -42.8% (active) | –
13 | CCN(CC)CCNc1ccc([N+](=O)[O-])c2sc3ccccc3c(=O)c12 | 45.5% | 18.4% | -5.78% (active) | 8.95% (active) | 36.6% | 22.9% | 17.9% | –
14 | Oc1cc(Cl)ccc1Cc1ccc(Cl)cc1O | 29.2% | 46.2% | 81.2% | 68.3% | 88.1% | 98.7% | – | –
15 | CC(C)(C)c1ccc(O)c(Br)c1 | 103% | 92.1% | 92.4% | – | 98% | 104% | 93.2% | –
16 | Fc1ccc(NCCS)cc1 | 103% | 107% | 102% | 90% | 96.7% | 98.3% | 111% | –
17 | O=C(/C=C/c1ccccc1)c1ccccc1O | 62.6% | 80.6% | 75.1% | 26.7% | 96.3% | 28.2% | 62.9% | –
18 | c1ccc(-c2cccc(-c3ccccn3)n2)nc1 | 38.1% | 33.9% | 29.6% | 14.1% | 18.7% | 27.6% | 6.59% (active) | –
19 | CCCCCCCCCCCC1N=C(N)N=C(N)N1c1cccc(Br)c1 (stereo not given) | 38.4% | 22.4% | -93.9% (active) | -87.8% (active) | -87.7% (active) | -91.8% (active) | – | –

Row | SMILES | growth (T-47D breast) | growth (MDA-MB-435 melanoma) | growth (SW-620 colon) | growth (MCF7 breast) | growth (HCC-2998 colon) | growth (KM12 colon) | growth (HCT-116 colon) | growth (BT-549 breast)
20 | O=C1C=CC(O)=CC1=P(c1ccccc1)(c1ccccc1)c1ccccc1 | 96.3% | 103% | 98.2% | 91.7% | -29.4% (active) | 99.7% | 88% | –
21 | COc1ccc2nc3cc(Cl)ccc3c(NCCCCCN3CCCCC3)c2c1 | – | -92% (active) | -27.4% (active) | – | -76.7% (active) | -12.8% (active) | -61.5% (active) | –
22 | CCCCCCCCC(=O)OCCCC(CCC(CCC1CCCO1)OC(=O)CCCCCCCC)OC(=O)CCCCCCCC (stereo not given) | – | 104% | 99.8% | 100% | 123% | 103% | 92.4% | 92.7%
23 | CCOC(=O)c1c(C)[nH]c2ccc(O)cc12 | – | 100% | 105% | 83.4% | 107% | 86.4% | 103% | –
24 | N#C/C(=N\Nc1ccc(Cl)cc1)C(=O)C1CC1 | – | 41% | – | – | 72.1% | 56.2% | 63.9% | 40.2%
25 | Oc1ccc(Cl)cc1Cc1cc(Cl)ccc1O | – | 36.7% | 26.9% | 31.9% | 50.7% | 72.5% | – | 37.1%
26 | Oc1ccc2ccccc2c1N=Nc1ccccn1 | 12.7% | 49.9% | – | 0.0702% (active) | 45.2% | 34.4% | 1.41% (active) | –
27 | Cc1cc2nc(CC(=O)c3ccncc3)c(=O)[nH]c2cc1C | – | 107% | 103% | 88.5% | 102% | 103% | 88.5% | 88.9%
28 | CN(Cc1ccccc1)c1ccc(SC#N)cc1 | – | 94.7% | – | 76.3% | 89.8% | 40.4% | 39.5% | 43.9%
29 | O=[N+]([O-])/C(=C/c1ccccc1)c1ccccc1 | – | 107% | 107% | 97.4% | 94.1% | 107% | 96.5% | 93%
30 | CN(C)CC(C)(CN(C)C)C(=O)/C=C/c1c(Cl)cccc1Cl | – | 13.1% | 4.63% (active) | -60.9% (active) | 37.2% | -25.7% (active) | -41.2% (active) | 51.1%
31 | NNc1cccc([N+](=O)[O-])c1 | – | 86.8% | 63.2% | 106% | 110% | 52.5% | – | 93.6%
32 | N#CC1c2ccccc2C=CN1C(=O)CCCl (stereo not given) | 52.4% | 94% | – | 24.8% | 110% | 86.4% | – | –
33 | O=C(/C(Cl)=N/O)c1ccc(-c2ccccc2)cc1 | – | 114% | 110% | – | 105% | 108% | 113% | –
34 | CCOC(=O)C1C(C(C)C)C2(C#N)C(=N)OC1(C)C2(C#N)C#N (stereo not given) | – | – | – | 2.36% [100 µM] (active) and -41% [100 µM] (active) | – | – | – | –
35 | O=[N+]([O-])c1ccc(Oc2ccccc2Cl)c([N+](=O)[O-])c1 | – | 81.5% | 39.9% | 89.4% | 112% | 89.2% | 88.2% | –
36 | O=C(c1ccc(O)c(Br)c1)c1ccc(O)c(Br)c1 | 106% | 118% | – | 117% | 105% | 99.2% | – | –
37 | CCOC(=O)C1=NN(c2ccccc2)C(=O)/C1=C\N1C(=O)/C(=C/c2cccc(O)c2)SC1=S | 93% | 109% | – | 91.8% | 99.8% | 100% | 88.8% | –
38 | CC1CC(C)(C)OB(OC(C)CC(C)(C)OB2OC(C)CC(C)(C)O2)O1 (stereo not given) | – | 107% | 117% | 96.6% | 93.3% | 101% | 99.9% | 77.7%

Row | SMILES | growth (T-47D breast) | growth (MDA-MB-435 melanoma) | growth (SW-620 colon) | growth (MCF7 breast) | growth (HCC-2998 colon) | growth (KM12 colon) | growth (HCT-116 colon) | growth (BT-549 breast)
39 | COc1cc(NC(=O)C2=C(C)NC(C)=C(C(=O)Nc3cc(OC)c(Cl)cc3OC)C2c2cccc([N+](=O)[O-])c2)c(OC)cc1Cl | – | 9.7% (active) | 46.4% | 14.5% | 15.6% | 18.3% | 23.9% | 36.9%
40 | Oc1c(C(Nc2ccccc2)c2ccccc2)ccc2cccnc12 (stereo not given) | – | 23.8% | 45.1% | 16.3% | 44.9% | 32.5% | 19.3% | –
41 | NCC(=O)NC(CC(=O)O)C(=O)O (stereo not given) (H-Gly-[ξD]-OH) | – | 99.5% | 98.9% | 100% | 110% | 107% | 106% | 102%
42 | CCOC(=O)C1=C(C(=O)c2ccccc2)C(c2cccc([N+](=O)[O-])c2)C(C(=O)c2ccccc2)=C(C(=O)OCC)N1 | – | 91.6% | – | 13% | 105% | 75.8% | 37.5% | –
43 | O=C(Cc1nc2cc(Cl)c(Cl)cc2nc1CC(=O)c1cccnc1)c1cccnc1 | – | 75.9% | 90.3% | 29.6% | 115% | 85.9% | 52.7% | 2.99% (active)
44 | c1ccc(-c2cc3cc4ccccc4cn3c2)cc1 | – | 91.4% | 89.9% | 88.8% | 121% | 86.2% | 88% | –
45 | O/N=C1\c2ccccc2-c2ccc(F)cc21 | – | 114% | 112% | 25.6% | 95.1% | – | 98.3% | 97.4%
46 | CCOC(=O)NC(/C=C/c1ccccc1)NC(=O)OCC | – | 106% | 100% | 101% | 112% | 107% | – | 107%
47 | Nc1ccc(C(=O)/C=C/c2ccccc2)cc1 | – | 96.8% | 103% | 73.3% | 100% | 74.2% | 60.3% | 61.1%
48 | Nc1nc2ncc(CNc3ccc(C(=O)NC(CCC(=O)NC(CCC(=O)NC(CCC(=O)NC(CCC(=O)NC(CCC(=O)O)C(=O)O)C(=O)O)C(=O)O)C(=O)O)C(=O)O)cc3)nc2c(=O)[nH]1 (stereo not given) | – | 111% | 105% | 98.7% | 117% | 101% | 103% | 106%
49 | O=C(Cc1nc2cc(Cl)c(Cl)cc2nc1CC(=O)c1ccccc1)c1ccccc1 | – | 67.4% | 92.6% | 9.51% (active) | 92.8% | 77.3% | 56.8% | 52%
50 | CC(=O)Nc1ccc(C(=O)CCl)cc1 | – | 14.4% | -16.6% (active) | 3.18% (active) | 102% | 85.7% | 32.3% | 58.6%
51 | CCCCCCCCCCCC[S+](C)CC(=O)[O-] (stereo not given) | – | 47.2% | 69.9% | 58.2% | 34.4% | 30.7% | – | -29.2% (active)
52 | CC(C)(C)CC(C)(C)c1ccc(OCCOCCSC(=N)N)cc1 | – | -64.8% (active) | -2.39% (active) | 4.55% (active) | -32.3% (active) | 36.9% | -65% (active) | –
53 | CC(=O)N1CC(=O)NC1=S | – | 98.3% | 102% | 94.1% | 95% | 103% | 102% | 103%
54 | Oc1ccccc1N=Cc1ccccc1 | – | 87% | 85.1% | 74.3% | 100% | 74.1% | 69.4% | 79.7%
55 | Nc1nc(-c2ccccc2)nc(N)c1N=O | – | 46.7% | 1.65% (active) | 33% | 103% | 58.8% | – | –
56 | O=C/C=C/c1ccc([N+](=O)[O-])cc1 | – | 108% | 106% | 90.3% | 95.8% | 101% | 80.6% | 116%
57 | N#CCc1cccc2ccccc12 | 105% | 119% | – | 87.4% | 109% | 110% | – | –
